Compound activity deposited in PubChem BioAssay by several laboratories.
A selection: hits, their analogues and other compounds. The true share with any hit is near 5%.
CHT PAM: allosteric activators of human choline transporter CHT; Q9GZV3; CHT-expressing cells, membrane potential dye, choline EC20; hits give high values; LV-AA mutant CHT in HEK293 cells; B-score at 10 µM; hit rate 0.49% among 310,000;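 active = initial fluorescence not abnormally high and integrated response B-score, plate-corrected, over 3 SD above library mean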
Target sequence (Q9GZV3 whole entry, looked up): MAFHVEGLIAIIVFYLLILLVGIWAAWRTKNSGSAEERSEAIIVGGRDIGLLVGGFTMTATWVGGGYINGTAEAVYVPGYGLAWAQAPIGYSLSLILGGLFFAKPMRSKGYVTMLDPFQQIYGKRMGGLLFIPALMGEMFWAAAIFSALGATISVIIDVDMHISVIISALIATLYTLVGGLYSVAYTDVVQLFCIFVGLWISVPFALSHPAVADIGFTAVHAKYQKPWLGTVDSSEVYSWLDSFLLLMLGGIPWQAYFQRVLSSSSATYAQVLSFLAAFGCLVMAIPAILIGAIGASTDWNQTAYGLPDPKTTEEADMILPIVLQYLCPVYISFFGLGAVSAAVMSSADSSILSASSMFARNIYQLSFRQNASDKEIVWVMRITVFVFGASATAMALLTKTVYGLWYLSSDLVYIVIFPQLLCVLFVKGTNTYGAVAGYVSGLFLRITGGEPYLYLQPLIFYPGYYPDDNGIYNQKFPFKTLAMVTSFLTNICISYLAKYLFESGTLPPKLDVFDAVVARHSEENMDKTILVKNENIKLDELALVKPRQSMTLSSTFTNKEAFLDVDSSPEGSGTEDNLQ
ALR inh: inhibitors of human sulfhydryl oxidase ALR; P55789; hit rate 3.8% among 290,000; purified ALR, DTT oxidation, H2O2 HRP-luminol luminescence; inhibition, % (test concentration not listed);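 active = mean replicate inhibition above about 79%, with every replicate also reaching it, limit read from the data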
CHT inh: human CHT choline transport inhibition. CHT-expressing cells, membrane potential dye, choline response; hits give low values. B-score at 10 µM. hit rate 0.86% among 310,000. AID 488975;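 active = B-score over 3 SD under the library average, and starting fluorescence ratio not unusually high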;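 note: choline stimulus applied at its EC90 after an EC20 pre-addition; B-score computed on integrated fluorescence ratio after choline addition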
PREPL inh: human PREPL enzyme inhibition | Q4J6C6 | recombinant PREPL, fluorescence polarization activity-based probe | inhibition, % at 5.96 µM | hit rate 0.68% among 320,000 | AID 2751; in the data active = inhibition above about 43%
AI-2 QS mod: modulates the Vibrio harveyi AI-2 quorum sensing system. activity change, % at 7.5 µM. hit rate 0.4% among 300,000. Vibrio harveyi JMH597 AI-2 luminescence/OD600 ratio, 9 h; hits give low values; strain lacks LuxN and CqsS sensors; 0 = neutral-control median; in the data active = activity change below about -75%, passing the limit was not always enough;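 note: luminescence divided by OD600 gain over 9 h not by final OD600 alone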
CHT inh conf: confirmation of human choline transporter CHT inhibitors. shares compounds with CHT inh. CHT-expressing cells, choline membrane potential dye; LV-to-AA substituted CHT, HEK293 cells. CHT activity remaining % of control (hits give low values), % at 10 µM. hit rate 70% among 2,400. AID 493221;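 active = choline transporter activity left, mean of duplicates at 10 µM, below buffer-only control mean minus 3 SD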;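 note: depolarization triggered by choline at its EC90 following an EC20 pre-addition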
HEK293 CHT ctr: activity in parental HEK293 cells lacking CHT | hit rate 4% among 2,400 | shares compounds with CHT inh | AID 493222 | membrane potential dye, choline response; active = decrease or increase beyond buffer ±3SD | membrane potential ratio readout (active if shifted either direction beyond buffer ±3SD; no single direction) at 10 µM;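 note: parental cells lack the transporter so any hit is non-specific; ratio is peak minus trough fluorescence over baseline after EC90 choline challenge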
Hits are given with their value; i = inactive; ? = inconclusive; nt = not tested or not shown.

SMILES	CHT PAM	ALR inh	CHT inh	PREPL inh	AI-2 QS mod	CHT inh conf	HEK293 CHT ctr
Cc1ccc(Nc2ccccc2)cc1	i	i	i	i	i	nt	nt
O=C(N/N=C\c1ccc(Cl)cc1)C1=NOC2COC3(CCN(c4ccc([N+](=O)[O-])cc4)CC3)OCC12 (stereo unspecified)	i	i	i	i	i	nt	nt
COc1ccc(-c2csc3ncnc(NCCCO)c23)cc1	i	i	-5.8	i	i	59%	i
CCN(CCn1cccn1)C(=O)c1cc(COc2c(F)cccc2F)on1	i	i	-5.5	i	i	i	i
COc1ccc(Br)cc1/C=N/NC(=O)c1nc(-c2ccccc2)n2c1CCCCC2	i	i	i	i	i	nt	nt
Cc1cccc2sc(N(CCCN(C)C)C(=O)c3ccc(Cl)s3)nc12	i	i	-6.8	i	i	26.6%	i
Cc1ccc(NC(=O)C2CCCCC2)cc1C	i	nt	i	i	nt	nt	nt
Cc1cccc(NC(=O)CN(C)S(=O)(=O)c2ccc(-c3ccc(=O)[nH]n3)s2)c1C	i	i	-6.3	i	i	i	i
CCOC(=O)C1CCCN(C(=O)c2ccc(C(=O)c3ccccc3)cc2)C1 (stereo unspecified)	nt	i	nt	i	nt	nt	nt
CN(C)S(=O)(=O)c1ccc(NC(=O)C2CC3C=CC2C3)cc1 (stereo unspecified)	i	i	-6.73	i	?	i	i
C/C=C(\C)CN1CCC(Oc2cccc(C(=O)NCc3ccccn3)c2)CC1	i	i	-9.1	i	i	21%	i
CCCCCn1c(CN2CCN(C(=O)OCC)CC2)nc2c1c(=O)n(C)c(=O)n2C	i	i	i	i	i	nt	nt
Cn1c(=O)c2c(nc(CN3CCOCC3)n2CCc2ccccc2)n(C)c1=O	i	i	-5.03	i	i	i	i
COc1ccc(OC)c(/C=C2\SC(=S)N(C(C(=O)O)c3ccccc3)C2=O)c1 (stereo unspecified)	i	nt	i	i	i	nt	nt
Cc1ccc(CNC(=O)c2ccccc2NS(=O)(=O)c2ccc(Cl)nc2)cc1	i	i	-5.7	i	i	54%	i
CCOC(=O)C(=Cc1c[nH]c2ccc(S(=O)(=O)N(C)C)cc12)C(=O)OCC	i	i	-6.4	i	i	33%	i
Cc1cccc(C(=O)N(Cc2nc3ccccc3c(=O)[nH]2)C2CCCCC2)c1	i	i	i	i	i	nt	nt
Clc1ccc(C2=NNC(=NCc3ccc4c(c3)OCO4)SC2)cc1	i	i	i	i	nt	nt	nt
Cc1ccc(S(=O)(=O)NNC(=O)c2sc3nc(C)cc(C)c3c2-n2cccc2)cc1	i	nt	-5	i	i	i	i
Cc1cc([N+](=O)[O-])nn1CC(=O)N(C)C1CCCCC1	i	nt	i	i	i	nt	nt
O=[N+]([O-])c1cc(Br)cc(C=Nc2ccc3c(c2)OCO3)c1O	i	nt	-8	i	i	32%	i
O=c1c2ccccc2nc(-c2ccccc2)n1Cc1ccco1	i	i	-6	i	i	70%	i
COC(=O)N[C@@H]1C[C@H]2[C@@H]3CC[C@H]4C[C@@H](OC)CC[C@]4(C)[C@H]3CC[C@@]12C	nt	i	nt	i	nt	nt	nt
CC(C)(C)n1nc2c(c1NC(=O)c1ccc([N+](=O)[O-])cc1)CS(=O)(=O)C2	i	i	i	i	i	nt	nt
CC(C)n1cc([C@@H]2C[C@H]3CN(Cc4cccc(Cl)c4)C(=O)[C@]34CCCN24)cn1	i	i	-5.3	i	i	i	i
SMILES	CHT PAM	ALR inh	CHT inh	PREPL inh	AI-2 QS mod	CHT inh conf	HEK293 CHT ctr
O=C(O)/C=C\C(=O)Nc1ccc(OC(F)F)cc1	i	i	i	i	i	nt	nt
O=C(Nc1ccccc1F)Nc1ccccc1N1CCCCC1	i	i	i	i	i	nt	nt
CC(=O)c1ccc(N2CCN(C(=O)C3CCCN3S(=O)(=O)c3cccc4nsnc34)CC2)cc1 (stereo unspecified)	i	i	i	i	i	nt	nt
CN(C)C1(CN=Cc2cc(Cl)cc([N+](=O)[O-])c2O)CCCCC1	i	i	-6.3	i	i	36%	i
Cc1cc(C)n2nc(SCC(=O)Nc3ccc(F)cc3)nc2n1	i	i	i	i	i	nt	nt
O=C(NNC(=S)Nc1ccc(Br)cc1)c1ccccc1Br	i	99	-5.6	nt	i	58%	i
COc1ccc(C2(c3ccc(OC)cc3)NC(=O)N(CC(=O)NC3CCS(=O)(=O)C3)C2=O)cc1 (stereo unspecified)	nt	nt	nt	i	nt	nt	nt
Cc1ccc(C)c(OCC(=O)O/N=C(\N)c2cccnc2)c1	i	i	i	i	i	nt	nt
CCCn1c(=N)n(CC(O)COc2cccc(C)c2)c2ccccc21 (stereo unspecified)	i	i	-5.3	i	i	i	i
O=[N+]([O-])c1ccc(Nc2ccccc2)c2nonc12	i	i	-6	i	i	47%	i
CN1C2CCC1CC(NC(=O)c1cc(S(=O)(=O)N(C)C)c(Cl)cc1Cl)C2 (stereo unspecified)	nt	i	nt	i	nt	nt	nt
Cc1ccc2nc(C3CCCCC3)[nH]c2c1	i	nt	i	i	i	nt	nt
CCCN1CCN(CCCNC(=S)Nc2ccc3nc(N4CCN(CC)CC4)cc(C)c3c2)CC1	i	nt	-6.7	i	i	13%	i
COCC(O)CNc1ccccc1 (stereo unspecified)	i	i	i	i	i	nt	nt
Cc1ccc(Oc2ccc(S(=O)(=O)NCC(C)(C)N3CCOCC3)cc2)cc1	i	i	-6.4	i	i	40%	i
O=[N+]([O-])c1cc([N+](=O)[O-])c2cccnc2c1Oc1ccccc1O	i	i	-7	i	i	45%	i
Cc1cc(C)nc(NS(=O)(=O)c2ccc(NC(=O)C3COc4ccccc4O3)cc2)n1 (stereo unspecified)	i	i	-6.4	i	i	41%	i
O=C(Nc1nccs1)C1CCN(S(=O)(=O)c2c(Cl)cccc2Cl)CC1	i	i	-5.9	i	i	i	i
COc1ccc(CNC(=O)CN(Cc2ccccc2)C(=O)CCC(=O)Nc2nccs2)cc1	i	nt	i	i	i	nt	nt
CCC(=O)N1CCc2cc(S(=O)(=O)N3CCCCCC3)ccc21	i	i	i	i	i	nt	nt
COc1ccc(-c2csc3ncnc(N4CCN(CCO)CC4)c23)cc1	i	i	-7.9	i	i	42%	i
CCn1c(N2CCN(S(=O)(=O)c3ccc(Cl)cc3)CC2)nc2ccccc21	i	i	-11.6	i	i	44.0%	i
O=C1C(Cl)=C(NS(=O)(=O)c2ccc([N+](=O)[O-])cc2)C(=O)c2ccccc21	i	i	-5.77	i	i	48.9%	2.31
CN1c2ccccc2-c2nc3ccccc3n2C1c1cccs1 (stereo unspecified)	i	i	i	i	i	nt	nt
CCOc1cc2[nH]c(=S)n(C(C)C)c(=O)c2cc1OCC	i	i	-8.8	i	i	52%	i
COc1cccc(-c2cc(-c3cccnc3)nc(N)c2C#N)c1	i	nt	-7.3	i	i	i	i
